Data on 38 compounds can be found in PubChem BioAssay (EPA / NIEHS).

Values joined by “and” are separate entries in the source; they are usually repeats but may differ in a detail not shown here. Equal values may be shown once. More than one record can exist for a structure, and the calls need not agree. Active and inactive are the calls of the source. How the source made its calls: active means hit-call score of the fitted dose curve at least 0.9, where 1 is the maximum; inactive means score below 0.9.

The test can be described thus: APR_HepG2_MicrotubuleCSK_24hr: Apredica 24-hour HepG2 Assay for Microtubule CSK Stabilty (AID 2282909). The note with it: HepG2 microtubule cytoskeleton imaging, actives raise or lower the signal. The procedure: APR_HepG2_24hr is a cell-based, multiplexed-readout assay that uses HepG2, a human liver cell line, with measurements taken at 24 hours after chemical dosing in a 384-well plate.APR_HepG2_MicrotubuleCSK_24hr is one of 10 assay component(s) measured or calculated from the APR_HepG2_24hr assay. It is designed to make measurements of protein conformation, a form of conformation reporter, as detected with fluorescence intensity signals by HCS Fluorescent Imaging technology.Data from the assay component APR_HepG2_MicrotubuleCSK_24hr was analyzed into 1 assay endpoint. This assay endpoint, APR_HepG2_MicrotubuleCSK_24hr, was analyzed with bidirectional fitting relative to DMSO as the negative control and baseline of activity. Using a type of conformation reporter, measures of protein for gain or loss-of-signal activity can be used to understand the signaling at the cellular-level. Furthermore, this assay endpoint can be referred to as a primary readout, because this assay has produced multiple assay endpoints where this one serves a signaling function. To generalize the intended target to other relatable targets, this assay endpoint is annotated to the cell morphology intended target family, where the subfamily is cell conformation.
Cells were treated with dimethyl sulfoxide (DMSO) as a solvent control at a final concentration of 0.5% v/v or with compounds in DMSO with a resulting final DMSO concentration of 0.5% v/v. Compound treatment was done at concentrations of 0.39, 0.78, 1.56, 3.12, 6.24, 12.5, 25, 50, 100, and 200 uM in duplicate on each plate. Cells were treated with compounds for 1, 24, or 72 hr. Carbonyl […] m-chloro-phenylhydrazone (CCCP) and taxol were used as positive controls for mitochondrial function and cytoskeletal stability, respectively; DMSO served as the negative control for this experiment. Cells were fixed by the direct addition of 50 uL formaldehyde in Hank's Balanced Salt Solution (HBSS) to a final concentration of 3.7%. After incubation in the fixation medium for 30 min at room temperature (293-298 K), cells were rinsed twice with HBSS and treated with cell permeabilization buffer (16 uL of 0.5% Triton X-100) for 10 min at room temperature (293-298 K) before labeling. For mitochondrial membrane potential and mitochondrial measurements, pre-fixed cells were incubated with 50 uL of MitoTracker Red CMXRos (Invitrogen) at a concentration of 250 nM for 30 min before fixation. In the remaining cases, post-fixed cells were labeled by incubation with a multiplexed mixture of primary antibodies in HBSS for 60 min at room temperature (293-298 K) to detect immunoreactivity of c-Jun (1:500), phospho-histone H3 (1:100), phospho-histone H2A.x (1:200), p53 (1:400), alpha-tubulin (1:200) and Hoechst 33342 (2 ug/mL). Cells were labeled for multiplexed imaging on two separate plates: a) Hoechst 33342, MitoTracker Red, phospho-histone H3, and alpha-tubulin, and b) Hoechst 33342, phospho-histone H2A.x, and c-Jun. A final rinse with HBSS (50 uL) was performed before analysis. The primary and secondary antibodies for the proteins were phospho-histone H3 (rabbit anti-phospho-histone H3 and FITC-donkey anti-rabbit IgG), phospho-histone H2A.x (mouse anti-phospho-histone H2A.x and FITC-donkey anti-mouse IgG), c-Jun (rabbit anti-phospho-c-Jun and Cy3-donkey anti-rabbit IgG), p53 (sheep anti-p53 and Cy5-donkey anti-sheep IgG), alpha-tubulin (mouse anti-alpha-tubulin and Cy5-donkey anti-mouse IgG). These antibodies are available as the CellCiphr HepG2 assay kit (Millipore).Digital images of each well were captured using a Cellomics ArrayScan VTI (Thermo Scientific Cellomics) (0.8 NA objective, 0.63x optical coupler, and XF-93 filter set) at 20x magnification. The images were acquired using the autofocus feature of the ArrayScan instrument, which entails the following steps. First, the camera focuses on channel 1 (Hoechst 33342), where nuclei are identified. Second, a Z offset of 1 um is used for capturing mitochondria (MitoTracker Red). […]
As for `CC(C)C1(C)N=C(c2nc3ccccc3cc2C(=O)O)NC1=O` (stereo not given), the compound was classed as inactive. With `O=C(Nc1ccccc1)Nc1ccnc(Cl)c1`, the AC50 is 84.5 µM (active). As to `CCNc1nc(Cl)nc(NC(C)C)n1`, the compound was classed as inactive. For `CCNc1nc(Cl)nc(NCC)n1`, the call was inactive. For the compound `COc1cnc(OC)n2nc(NS(=O)(=O)c3c(OCC(F)F)cccc3C(F)(F)F)nc12`, the result was inactive.

With `CCCN(CCC)c1c([N+](=O)[O-])cc(S(N)(=O)=O)cc1[N+](=O)[O-]`, the result was inactive and the AC50 is 109 µM (active).

As for `CCc1nn(C)c(C(=O)NCc2ccc(C(C)(C)C)cc2)c1Cl`, the AC50 is 19.8 µM (active). Still for that read-out and setting: as for `OC(c1ccc(Cl)cc1)(c1cncnc1)c1ccccc1Cl` (stereo not given), the figure is 84.9 µM (active); as for `COc1ccc(C(c2ccc(OC)cc2)C(Cl)(Cl)Cl)cc1`, 69.8 µM (active); as for `C=CCC1=C(C)[C@@H](OC(=O)[C@@H]2[C@@H](C=C(C)C)C2(C)C)CC1=O`, 55.9 µM (active). On to `CCOP(=S)(OCC)SCn1c(=O)oc2cc(Cl)ccc21`, for which the outcome was inactive. Same read-out and setting: to `COc1nc(NC(C)C)nc(NC(C)C)n1` belongs “inactive”; to `O=C(O)COc1nc(Cl)c(Cl)cc1Cl`, “inactive”. For the compound `CC1COC(Cn2cncn2)(c2ccc(Oc3ccc(Cl)cc3)cc2Cl)O1` (stereo not given), the compound was called inactive.

In the case of `Cc1ccc(-c2c(Cl)nc(C#N)n2S(=O)(=O)N(C)C)cc1`, the result was inactive.

Take `C=CC1(C)OC(=O)N(c2cc(Cl)cc(Cl)c2)C1=O` (stereo not given): the outcome was inactive. For the compound `CC1=C(C(=O)Nc2ccccc2)SCCO1`, the result was inactive.

Regarding `CS/C(C)=N/OC(=O)N(C)SN(C)C(=O)O/N=C(\C)SC`, the outcome was inactive. As to `COC(=O)c1ccccc1C(=O)OC`, the call was inactive. Consider `Cc1c(F)c(F)c(COC(=O)C2C(/C=C(\Cl)C(F)(F)F)C2(C)C)c(F)c1F` (stereo not given), for which the compound was called inactive. For the compound `CN(C)C(=S)SSC(=S)N(C)C`, the half-maximal activity concentration (AC50) is 17.6 µM (active).

Regarding `CCCCC(CC)COC(=O)c1ccccc1C(=O)OCC(CC)CCCC` (stereo not given), the compound was classed as inactive. On to `CO/C=C(/C(=O)OC)c1ccccc1Oc1cc(Oc2ccccc2C#N)ncn1`, for which the result was inactive.

For `CNC(=O)ON=CC(C)(C)SC`, the compound was classed as inactive. Turning to `CC(Oc1ccc(Cl)cc1Cl)C(=O)O` (stereo not given), the compound was called inactive. Take `C=CCC1=C(C)C(OC(=O)C2C(C=C(C)C)C2(C)C)CC1=O` (stereo not given): the call was inactive; the concentration at half-maximal activity (AC50) is 30.6 µM (active) and 29.7 µM (active). Regarding `CC(C)(C)c1ccc(CSc2cnn(C(C)(C)C)c(=O)c2Cl)cc1`, the call was inactive. On to `CCCC1COC(Cn2cncn2)(c2ccc(Cl)cc2Cl)O1` (stereo not given), for which the call was inactive. For `CCOC(=O)C(Cl)Cc1cc(-n2nc(C)n(C(F)F)c2=O)c(F)cc1Cl` (stereo not given), the call was inactive. The same measure, in the same setting: to `O=C(O)c1nc(Cl)ccc1Cl` belongs “inactive”; to `COC(=O)C=C(C)OP(=O)(OC)OC`, “inactive”.

In the case of `COP(N)(=O)SC` (stereo not given), the compound was classed as inactive.

Turning to `CCOC(=O)CC(SP(=S)(OC)OC)C(=O)OCC` (stereo not given), the compound was called inactive. Consider `Oc1ccccc1-c1ccccc1`, for which the call was inactive. On to `CCOc1cc(Oc2ccc(C(F)(F)F)cc2Cl)ccc1[N+](=O)[O-]`, for which the outcome was inactive. For `CON(C)C(=O)Nc1ccc(Cl)c(Cl)c1`, the compound was classed as inactive. For `CNC(=S)S`, the AC50 was 74.4 µM (active). As to `COC(=O)C(C)Oc1ccc(Oc2ccc(Cl)cc2Cl)cc1` (stereo not given), the compound was classed as inactive.
